M1 ag = human M1 muscarinic receptor agonists, primary screen, Fluo-8 calcium fluorescence, CHO-K1 cells, HTS | Muscarinic acetylcholine receptor M1 (Homo sapiens), P11229 | CHO-K1 hM1, agonist mode; 0% DMSO, 100% acetylcholine EC100 | activation, % at 3 µM | hit rate 0.33% among 360,000 | AID 588814, 2011;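 active means activation above the run's mean compound activation plus 3 SD, cut at about 16% in these data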;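 further: peak over basal fluorescence ratio within a 140 s kinetic read after compound addition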
Target sequence (P11229 whole entry, looked up): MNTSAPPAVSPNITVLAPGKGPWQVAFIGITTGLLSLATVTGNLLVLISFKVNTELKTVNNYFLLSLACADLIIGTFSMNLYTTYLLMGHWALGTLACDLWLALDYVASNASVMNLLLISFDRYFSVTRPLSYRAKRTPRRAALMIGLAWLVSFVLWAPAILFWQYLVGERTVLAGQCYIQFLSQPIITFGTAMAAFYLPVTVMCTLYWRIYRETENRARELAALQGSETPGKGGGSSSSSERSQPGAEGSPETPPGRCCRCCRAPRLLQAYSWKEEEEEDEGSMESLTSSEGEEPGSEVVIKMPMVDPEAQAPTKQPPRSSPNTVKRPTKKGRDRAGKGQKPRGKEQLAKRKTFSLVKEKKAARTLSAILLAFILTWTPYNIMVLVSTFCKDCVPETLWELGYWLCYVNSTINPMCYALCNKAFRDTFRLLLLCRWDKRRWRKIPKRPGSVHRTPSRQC
CHO-K1 Ca antag = counter-screen for M1 antagonists: effect in parental CHO-K1 cells | ATP-induced calcium, Fluo-8 fluorescence | inhibition, % at 3 µM | hit rate 0.6% among 360,000 | AID 602250;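 active means inhibition above a per-plate cutoff, the plate's mean sample inhibition plus 3 SD, cut at about 24% in these data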;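 further: 0% = DMSO plus EC80 ATP and 100% = DMSO alone without ATP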
CHRM1 antagonist = human M1 muscarinic receptor antagonists, primary screen, CHO-K1 cells, Fluo-8 calcium fluorescence, 1536-well | Muscarinic acetylcholine receptor M1 (Homo sapiens), P11229 | CHO-K1 hM1, ACh EC80 antagonist | inhibition, % at 3 µM | hit rate 1.3% among 360,000 | AID 588852, 2011;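 active means percent inhibition above its own plate's cutoff, namely the mean of that plate's compound wells plus 3 SD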;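 further: peak over basal fluorescence ratio during 140 s after agonist addition; 0% = ACh EC80 plus DMSO and 100% = DMSO alone without agonist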
M1 PAM parental = nonselective calcium activators in parental CHO-K1 cells, primary screen, counter-screen for M1 PAM project, cell-based, Fluo-8 calcium fluorescence, full deck, 1536-well; activation, % at 3 µM; ATP EC20; 0% at ATP EC20, 100% at ATP max; hit rate 0.02% among 360,000;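 active means activation above the run cutoff, the mean activation of all test compounds plus 3 SD, cut at about 40% in these data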;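 further: peak over basal fluorescence ratio in a 140 s read after ATP addition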
M1 ag parental = counter-screen for M1 agonists: effect in parental CHO-K1 cells | hit rate 0.48% among 360,000 | AID 602248, 2012 | activation, % at 3 µM | Fluo-8 calcium fluorescence; scaled to maximal ATP response, vehicle zero; in the data active means activation above about 15%;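 further: untransfected CHO-K1 host cells lacking M1 receptor as counterscreen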
CHRM1 PAM = human M1 muscarinic receptor positive allosteric modulators, primary screen, CHO-K1 cells, Fluo-8 calcium fluorescence, 1536-well. Muscarinic acetylcholine receptor M1 (Homo sapiens), P11229. CHO-K1 hM1, ACh EC20; 0% = ACh EC20, 100% = maximal ACh. activation, % at 3 µM. hit rate 0.088% among 360,000. AID 588819, 2011; in the data active means activation above about 19%, passing the limit was not always enough
The depositor's hits bear a star. The list is not random: actives were taken first. Their share in the collection is about 2.4%.

SMILES | M1 ag | CHO-K1 Ca antag | CHRM1 antagonist | M1 PAM parental | M1 ag parental | CHRM1 PAM
Cc1ccc([N+](=O)[O-])cc1S(=O)(=O)N1CCCC1 | -4 | 7 | -8 | 0 | 0 | 3
COc1cc(CNCc2ccc(Br)cc2)cc(OC)c1 | 1 | 18 | 7 | -12 | 15* | -7
COCCn1c(SCC(=O)N2CCOCC2)nc2c(c1=O)SCC2 | -3 | -2 | 10 | -11 | -1 | 1
CC(=O)Nc1ccc(S(=O)(=O)NCC(=O)OCC(=O)NCc2ccco2)cc1 | 0 | 28* | -19 | -30 | 0 | 5
Cc1[nH]c2ccccc2c1/C=N/NC(=O)CNC(=O)c1ccco1 | -4 | 4 | -16 | 8 | 0 | 9
CCOC1=C2[C@@H](CN(S(=O)(=O)c3ccc(C)cc3)[C@H]2c2ccc(CC)cc2)[C@H]2C(=O)N(c3ccccc3)C(=O)[C@H]2C1 | -5 | 3 | -3 | 4 | 0 | -3
O=C(Nc1nnc(SCc2ccc(F)cc2)s1)C1CC(=O)N(c2ccc3c(c2)OCCO3)C1 (stereo unspecified) | -8 | -11 | 6 | 31 | 2 | -3
CN1C[C@@H]2C(c3ccccc3)C3(c4ccccc4)CC2(C3)[C@H]1c1ccccc1 (stereo partly specified) | -14 | -10 | 78* | 19 | 0 | -36
CC1(C(=O)Nc2cccc(C#N)c2)CCN1C(=O)Cc1ccc(-c2ccccc2)cc1 (stereo unspecified) | 3 | 28* | 42* | -6 | 11 | -15
O=C(c1ccc(CSc2nc3ccncc3[nH]2)cc1)N1CCCCCC1 | -5 | -15 | -1 | 17 | 4 | 1
Fc1ccc(NC(=S)NC2CCN(Cc3ccccc3)CC2)cc1 | -7 | -6 | 7 | 3 | 5 | -9
COc1ccc(/C=N/NC(=O)c2ccc(-c3ccccc3)cc2)cc1O | -4 | 13 | 11 | -3 | 2 | -8
O=C1N/C(=N\S(=O)(=O)Cc2ccccc2)S/C1=C/c1cc([N+](=O)[O-])ccc1O | 29* | 41* | 37* | -12 | 37* | -9
CN(C)C/C=C/C(O)(c1ccccc1)c1ccccc1 | -7 | -4 | 97* | 19 | 1 | -26
Cc1cc([N+](=O)[O-])nn1CCCC(=O)Nc1c(C)n(C)n(-c2ccccc2)c1=O | -4 | -11 | 31* | 14 | 0 | -14
CCOC(=O)C1=C(C)N(CC(C)C)C(=O)/C1=C\c1ccc(OCC(=O)Nc2ccccc2)cc1 | -4 | -1 | 34* | 13 | 1 | -20
O=Cc1cccn1-c1ccc2ccccc2c1 | -6 | 2 | 2 | 4 | 11 | 8
Clc1cccc(Cl)c1Cn1ccc(C2CC2)n1 | -4 | 4 | -2 | 6 | 16* | 6
CCn1c2c(c(=N)c3c1CCC3)CCCC2 | -7 | -7 | -15 | 22 | 1 | 2
Cc1ccc(NC(=O)C2=CC(c3ccc(C)cc3)=NS(=O)(=O)N2C)cc1 | 4 | 16 | 36* | -8 | 12 | -23
Cn1nc(C(F)(F)F)c(-c2cccc(C(F)(F)F)c2)c1NC(=O)c1ccco1 | -8 | -14 | -5 | 8 | 0 | 6
CCOC(=O)C(Cc1ccc(O)cc1)NC(=O)CCc1c[nH]c2ccccc12 (stereo unspecified) | 21* | -5 | -3 | 4 | 11 | 0
Cn1c(=O)oc2cc(S(=O)(=O)NCc3ccc(Cl)cc3)ccc21 | -2 | -3 | -6 | 13 | 1 | 3
C/C(Cl)=C/CN1C(=O)C2C3C=CC(C3)C2C1=O (stereo unspecified) | -5 | 10 | 2 | -2 | 0 | 7
Cc1ccc(C)c(Cn2nc3c4ccccc4n(Cc4ccccc4)cc-3c2=O)c1 | 64* | -8 | 62* | 19 | 0 | -7
SMILES | M1 ag | CHO-K1 Ca antag | CHRM1 antagonist | M1 PAM parental | M1 ag parental | CHRM1 PAM
O=C(C[N+]1(CC#Cc2ccccc2)CCCCC1)c1ccc(Cl)cc1 | -16 | -15 | 52* | 8 | 0 | -38
CCCn1c(C(C)Nc2nc(-c3ccc(Cl)c([N+](=O)[O-])c3)cs2)nc2ccccc21 (stereo unspecified) | -1 | -13 | -7 | 0 | 0 | 7
CC(=O)O/N=C(\N)Cc1ccc(-c2csnn2)cc1 | -1 | -1 | -18 | 12 | 0 | 16
CCCCC(=O)Nc1ccc(C(=O)Nc2nc(CC(=O)OCC)cs2)cc1 | 2 | 2 | 7 | 17 | 21* | 0
O=C(NCCc1nc2ccccc2[nH]1)c1ccc(Cl)c([N+](=O)[O-])c1 | -8 | 9 | 29* | 19 | 3 | -27
Cc1cccn2c(=O)c(/C=C(\C#N)C(N)=O)c(N3CCN(Cc4ccc5c(c4)OCO5)CC3)nc12 | -8 | 10 | 70* | -2 | 1 | -27
NC(=O)c1ccccc1NC(=O)CN1CCCCCC1 | -4 | -1 | -11 | -2 | 1 | 10
COc1ccc(NC(=O)CSc2ccc(-c3sc(C)nc3C)nn2)cc1 | -4 | 12 | -7 | -23 | 2 | 2
CCOC(=O)N1CCC(NC(=O)c2ccccc2C(=O)O)CC1 | -3 | 12 | 11 | -20 | 0 | -5
CCOC(=O)c1[nH]c2ccccc2c1CCCN1C(=O)c2ccccc2C1=O | -2 | -10 | 89* | 19 | 1 | -18
COC(=O)c1ccc(COC(=O)C(CCS(C)(=O)=O)N2C(=O)c3ccccc3C2=O)cc1 (stereo unspecified) | -2 | -6 | -7 | 18 | 1 | 5
COc1cc(NC(=O)CCN2CCN(c3ccccc3F)CC2)cc(OC)c1 | -8 | -17 | -12 | -2 | 0 | 7
O=S(=O)(Nc1ccc(Br)cc1)c1cccc2nonc12 | -4 | 7 | 6 | -10 | 1 | -3
Cc1ccc(C)c(S(=O)(=O)N2CCN(c3nc(-c4cccnc4)nc4ccccc34)CC2)c1 | -4 | -14 | 27* | 5 | 4 | -12
Cc1ccc(NC(=O)CN2CCc3cc4c(cc3C2C)OCCCO4)cc1 (stereo unspecified) | -4 | -1 | 53* | 1 | 5 | -22
O=c1[nH]c2cc(Cl)c(Br)cc2o1 | 4 | -3 | -7 | 15 | 16* | 3
CNC(=S)NNC(=O)c1cn(C)nc1C | 0 | 24* | 7 | -15 | -1 | 6
COc1ccc(CCc2nnc(CCC(=O)N(C)Cc3ccnc4ccccc34)o2)cc1 | -3 | 12 | 15 | -7 | 10 | -12
CCOc1ccccc1NC(=O)CN1CCCCCC1 | -10 | -31 | 26* | -10 | 0 | -15
O=C(CO/N=C/c1ccccc1OC(F)F)NCc1ccco1 | -1 | -15 | -53 | 10 | 1 | 26*

From PubChem
